Inconclusive results are not listed. A call without a number means that no potency is given here. Activity calls are given as the source filed them. Unless noted, calls follow the shape of the dose curve; as a rule, active = well fitted curve in the direction sought with a large enough effect; inconclusive = small, poorly fitted or top-dose-only effect, or another doubt; inactive = no such curve, though single readings can be large; an effect the other way counts as inactive or inconclusive.

Test [1] is described as follows: qHTS assay for cell viability of the p53RE-bla HCT-116 cell line (AID 743292). Also: nearly all actives have a fitted effect of over 55% in size. Put shortly:
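Viability of compound-treated p53RE-bla HCT-116 cells is taken from ATP-dependent luciferase luminescence. Treatment lasts 16 h at 37 C after a 5 h settling period; detection follows 30 min at room temperature.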

Test [2] in a line: qHTS assay for measurement of the activity of small molecule inhibitors on Zika virus induced Caspase-3 activity in human iPSC derived neural progenitor cells (hNPCs) (AID 1224857). Also: nearly all actives have a fitted effect of over 65% in size. In short, it runs like this: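 Caspase-3/7 induction by a 6-hour ZIKV infection was quantified with a luminescent Caspase-Glo 3/7 reagent incubated 30 minutes at room temperature. Compounds were preincubated with hNPCs for 1 hour; inhibition was calculated against uninfected and infected control wells.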

Test [3] is described as follows: qHTS assay for measurement of the activity of small molecule inhibitors on Zika virus induced Caspase-3 activity in human astrocytoma cells (AID 1224859). In short, it runs like this:
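In SNB-19 cells plated at 250 cells/well and grown 16-20 h, compounds were applied 1 h before ZIKV (2 FFU/cell). Six hours later caspase-3/7 luminescence was recorded.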

Test [4] is described as follows: qHTS profiling for inhibitors of Plasmodium falciparum (3D7) proliferation (AID 743322; call rule not given here;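 also: infected erythrocytes exposed to compound for 72 h before lysis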). To be noted: P. falciparum 3D7 proliferation; at 28.7 µM (top of the series) unless noted. Put shortly: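 Erythrocytes infected with P. falciparum (0.3% parasitemia, 2.5% hematocrit) incubated with compounds 72 h at 37 C, 5% CO2. Lysis with saponin/Triton buffer containing SYBR Green I, overnight at room temperature in the dark; DNA fluorescence (485/535 nm) normalised to 0.29 uM artemisinin and DMSO.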

Test [5] can be described thus: qHTS profiling for inhibitors of Plasmodium falciparum (DD2) proliferation (AID 743323; call rule not given here). To be noted: lower = more inhibition; at 28.7 µM (top of the series) unless noted. Put shortly:
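1536-well qHTS; infected RBCs 0.3% parasitemia/2.5% Hct final; cpd 72 h 37 C 5% CO2; lysis buffer + SYBR Green I, o/n RT dark; FI 485/535; norm. to 0.29 uM artemisinin and DMSO, plate-stack corrected.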

Test [6] can be described thus: qHTS profiling for inhibitors of Plasmodium falciparum (HB3) proliferation (AID 743324). To be noted: Plasmodium falciparum HB3 blood-stage proliferation; at 28.7 µM (top of the series) unless noted. Put shortly: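 P. falciparum HB3 grown in erythrocytes (0.3% parasitemia, 2.5% hematocrit final) with compound for 72 h at 37 C, 5% CO2. Parasite DNA detected by SYBR Green after saponin/triton lysis overnight; normalized to 0.29 uM artemisinin and DMSO.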

Take `C[C@]12C[C@H](O)[C@H]3[C@@H](CCC4=CC(=O)CC[C@@]43C)[C@@H]1CC[C@@H]2C(=O)CO`: the Potency entry in test [1] was “inactive”. The call in test [2] and in test [3] was inactive.

As for `CCOc1nc2cccc(C(=O)O)c2n1Cc1ccc(-c2ccccc2-c2nn[nH]n2)cc1`, the call in test [2] and in test [3] was inactive.

With `CC1=C(/C=C/C(C)=C/C=C/C(C)=C/C(=O)O)C(C)(C)CCC1`, the Potency result in test [1] is “inactive”. The outcome in test [2] and in test [3] was inactive.

On to `CN1[C@@H]2CC(OC(=O)[C@H](CO)c3ccccc3)C[C@H]1[C@@H]1O[C@@H]12` (stereo partly drawn), for which the outcome in test [2] and in test [3] was inactive.

On to `CNCC(O)c1ccc(O)c(O)c1` (stereo not drawn), for which the outcome in test [2] and in test [3] was inactive.

`COc1ccc(Cl)cc1C(=O)NCCc1ccc(S(=O)(=O)NC(=O)NC2CCCCC2)cc1`: the Potency entry in test [1] is “inactive”. Further, the call in test [2] and in test [3] was inactive.

For the compound `O=S(=O)(O)c1cc(I)c(O)c2ncccc12`, the result in test [2] and in test [3] was inactive.

Turning to `Nc1ncnc2c1ncn2[C@@H]1O[C@H](CO)[C@@H](O)[C@H]1O`, the compound was classed as inactive in test [2] and in test [3].

With `CN1[C@@H]2CC[C@H]1CC(OC(=O)C(O)c1ccccc1)C2` (stereo partly drawn), the call in test [2] and in test [3] was inactive.

In the case of `CC1(C)OC(=O)NC1=O`, the outcome in test [2] and in test [3] was inactive.

With `COc1ccccc1O`, the Potency result in test [1] was “inactive”. The result in test [2] and in test [3] was inactive.

Consider `O=C1O[C@H]([C@@H](O)CO)C(O)=C1O`, for which the Potency entry in test [1] is “inactive”. The result in test [2] and in test [3] was inactive.

Take `CCCCOc1cc(C(=O)OCCN(CC)CC)ccc1N`: the call in test [2] and in test [3] was inactive.

As to `CC(O)COc1ccccc1` (stereo not drawn), the Potency result in test [1] is “inactive”. Further, the call in test [2] and in test [3] was inactive.

As to `CS(=O)(=O)c1ccc([C@@H](O)[C@@H](CF)NC(=O)C(Cl)Cl)cc1`, the outcome in test [2] and in test [3] was inactive.

As to `C[C@H]1O[C@@H](n2cc(F)c(=O)[nH]c2=O)[C@H](O)[C@@H]1O`, the call in test [2] and in test [3] was inactive.

`CN(C)CCOC(C)(c1ccccc1)c1ccccn1` (stereo not drawn): in test [1], the Potency entry was “inactive”. The call in test [2] and in test [3] was inactive.

In the case of `Nc1ccc(S(=O)(=O)Nc2nccs2)cc1`, the Potency entry in test [1] was “inactive”. Also, the compound was called inactive in test [2] and in test [3].

With `CN(C)CCC=C1c2ccccc2CCc2ccccc21`, in test [1], the Potency entry was “inactive”. The compound was classed as inactive in test [2] and in test [3].

For the compound `CCOC(=O)c1ccc(O)cc1`, the Potency entry in test [1] is “inactive”. For the same compound, the outcome in test [2] and in test [3] was inactive.

Regarding `C[C@]12CC[C@@H]3c4ccc(O)cc4CC[C@H]3[C@@H]1CCC2=O`, the Potency entry in test [1] is “inactive”. Besides, the compound was classed as inactive in test [2] and in test [3].

As to `CN(C)CCN(Cc1ccccc1)c1ccccn1`, the result in test [3] was inactive.

As to `[Cl][In]([Cl])[Cl]`, in test [1], the Potency result is “inactive”. In addition, the result in test [2] and in test [3] was inactive.

On to `NCCNCCNCCN`, for which the Potency entry in test [1] is “inactive”. For the same compound, the result in test [2] and in test [3] was inactive.

Regarding `NC(=O)c1ncn([C@@H]2O[C@H](CO)[C@@H](O)[C@H]2O)c1N`, in test [4], the remaining parasite growth % (stronger effect = lower value) is 104%. Further, the activity, percent of control in test [5] was 121%. Also, the compound was classed as inactive in test [2] and in test [3].

As for `N[C@@H](CSSC[C@H](N)C(=O)O)C(=O)O`, the activity change, negative = inhibition in test [3] is 23% [at 0.568 µM] (inactive).

Regarding `Cc1cccc(Nc2cc(Cl)nc(SCC(=O)O)n2)c1C`, in test [1], the Potency entry is “inactive”. For the same compound, the outcome in test [2] and in test [3] was inactive.

Take `O=S(=O)(O)NC1CCCCC1`: the Potency entry in test [1] was “inactive”. The compound was classed as inactive in test [2] and in test [3].

On to `C[C@](N)(Cc1ccc(O)cc1)C(=O)O`, for which the outcome in test [3] was inactive.

With `CCCCN(CCCC)CC(O)c1cc(Cl)cc2c1-c1ccc(Cl)cc1/C2=C/c1ccc(Cl)cc1` (stereo not drawn), in test [4], the remaining parasite growth % (stronger effect = lower value) was 0.77%. For the same compound, in test [5], the activity, percent of control is 1.35%. The same compound came in with a remaining proliferation (% of control), lower = more inhibition in test [6] of 1.36%. Further, the result in test [2] and in test [3] was inactive.

For the compound `Oc1cccc(O)c1`, the Potency result in test [1] is “inactive”. In addition, the compound was called inactive in test [2] and in test [3].

Take `Cc1cc2nc3c(=O)[nH]c(=O)nc-3n(C[C@H](O)[C@H](O)[C@H](O)CO)c2cc1C`: in test [1], the Potency entry was “inactive”. In addition, the compound was called inactive in test [2] and in test [3].

Turning to `Cn1cc[nH]c1=S`, in test [3], the compound was called inactive.

As to `Cc1cc(CC(=O)O)n(C)c1C(=O)c1ccc(Cl)cc1`, the Potency entry in test [1] is “inactive”. For the same compound, the compound was called inactive in test [2] and in test [3].

For the compound `NC(=O)N/N=C/c1ccc([N+](=O)[O-])o1`, in test [1], the Potency entry is “inactive”. In addition, the compound was classed as inactive in test [2] and in test [3].

Take `CCCCOC(=O)c1ccc(O)cc1`: the Potency result in test [1] was “inactive”. In addition, the outcome in test [2] and in test [3] was inactive.

The record behind these values is PubChem BioAssay (NCATS).
